According to PubChem BioAssay AID2018 (Sanford-Burnham Center for Chemical Genomics, 2009):
Out of some 1,200 compounds screened, about 600 (50%) were called active. No stated cut-off is given here; in the data, active means inhibition above about 42%; inactive means the rest. The set was probably picked from earlier hits. The list shows a part of the results. Entries with a potency or affinity are not part of this list.

The compounds below were run against SUMO-conjugating enzyme UBC9 (Homo sapiens) (UniProt P63279) (assay: blockers of UBC9-mediated SUMO conjugation – biochemical, AlphaScreen, SUMOylation inhibitor project, confirmation (AID 2018)). Conditions: AlphaScreen in vitro SUMOylation assay; at 35 µM; active compounds read high.
Chain of SUMO-conjugating enzyme UBC9 (Homo sapiens) (P63279 whole entry, looked up): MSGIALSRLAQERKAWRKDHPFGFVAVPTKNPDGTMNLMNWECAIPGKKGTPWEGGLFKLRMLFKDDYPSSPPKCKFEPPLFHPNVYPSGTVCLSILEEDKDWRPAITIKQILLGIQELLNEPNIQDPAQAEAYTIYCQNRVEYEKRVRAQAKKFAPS

SMILES	inhibition
COCCNC(=O)c1c(NC(=O)c2ccco2)n(Cc2ccccc2)c2nc3ccccc3nc12	-28.4% (inactive)
CC(=O)c1ccc2c(c1)C1C(Cl)C(Sc3ccccc3[N+](=O)[O-])CC1C(C(=O)O)N2 (centres undefined)	102% (active)
Cc1ccsc1C(=O)C1CCCN(Cc2ccc(-n3cccn3)cc2)C1 (centres undefined)	-14.4% (inactive)
CCCCn1c(NC(=O)c2ccco2)c(C(=O)OCC)c2nc3ccccc3nc21	62.6% (active)
CCC(C)NC(=O)c1c(N)n(CC2CCCO2)c2nc3ccccc3nc12 (centres undefined)	101% (active)
CCOCCCn1c(N)c(C(=O)Nc2sc3c(c2C(=O)OC)CCCC3)c2nc3ccccc3nc21	47% (active)
CC(C)CCNC(=O)c1c(N)n(CC2CCCO2)c2nc3ccccc3nc12 (centres undefined)	-37.9% (inactive)
CCCCn1c(N)c(C(=O)OCC2CCCO2)c2nc3ccccc3nc21 (centres undefined)	25.4% (inactive)
Cc1c(CC(=O)N2C[C@H]3C[C@@H](C2)c2cccc(=O)n2C3)c(=O)oc2c(C)c(O)ccc12	54.2% (active)
CC(C)OCCCNC(=O)c1c(N)n(CC2CCCO2)c2nc3ccccc3nc12 (centres undefined)	-76.6% (inactive)
CCC(C)NC(=O)c1c(N)n(Cc2ccc3c(c2)OCO3)c2nc3ccccc3nc12 (centres undefined)	11% (inactive)
CCCNC(=O)c1c(N)n(Cc2ccc3c(c2)OCO3)c2nc3ccccc3nc12	13.5% (inactive)
CCN(CC)c1ccc([N+](=O)[O-])c2cccnc12	33.7% (inactive)
COc1ccc(Cc2nccc3cc(OC)c(OC)cc23)cc1OC	37.6% (inactive)
Nc1c(C(=O)NC2CCCC2)c2nc3ccccc3nc2n1CC1CCCO1 (centres undefined)	100% (active)
O=C(O)CC1OCC=C2CN3CCC45C6=CC(=O)C(=O)C([N+](=O)[O-])=C6NC4C1C2CC35 (centres undefined)	102% (active)
CC(C)[C@H]1C(=O)N2CCC[C@H]2[C@]2(O)O[C@](NC(=O)[C@@H]3C=C4c5cccc6[nH]cc(c56)C[C@H]4N(C)C3)(C(C)C)C(=O)N12	54.8% (active)
COc1ccc(OC)c(N2C(=O)NC(=O)/C(=C/c3ccc([N+](=O)[O-])s3)C2=O)c1	86.3% (active)
CCCCn1c(N)c(C(=O)NCc2cccs2)c2nc3ccccc3nc21	51.4% (active)
O=C(O)CCn1cc(C=C2C(=O)NC(=O)NC2=O)c(-c2ccc(Br)cc2)n1	1% (inactive)
CN1C[C@H](CO)C=C2c3cccc4[nH]cc(c34)C[C@H]21	10.8% (inactive)
CCOC(=O)c1c(NC(=O)c2c(N)n(CCCOC)c3nc4ccccc4nc23)sc2c1CCCC2	41.9% (inactive)
CCCCn1c(NS(=O)(=O)c2ccccc2)c(C(=O)OCC)c2nc3ccccc3nc21	101% (active)
CCCNC(=O)c1c(N)n(CC2CCCO2)c2nc3ccccc3nc12 (centres undefined)	-23.2% (inactive)
COCCCn1c(N)c(C(=O)NCc2ccco2)c2nc3ccccc3nc21	-8.5% (inactive)

SMILES	inhibition
CCCCNC(=O)c1c(N)n(CCCOC)c2nc3ccccc3nc12	102% (active)
CC(C)CCn1c(N)c(C(=O)NCc2cccs2)c2nc3ccccc3nc21	4.2% (inactive)
CCCCCn1c(N)c(C(=O)NCc2cccs2)c2nc3ccccc3nc21	9.5% (inactive)
Cn1c(O)c(/C=C2\N=c3ccccc3=C2CCNC(=S)NC2CC2)c(=O)n(C)c1=O	58.6% (active)
COCCCn1c(N)c(C(=O)NCCC(C)C)c2nc3ccccc3nc21	-40.9% (inactive)
CN1CCc2nc3sc(C#N)c(N)c3c(-c3cccs3)c2C1	29.8% (inactive)
c1ccc2c(NC3=NCCS3)cccc2c1	19.6% (inactive)
CC(C)CNC(=O)c1c(N)n(Cc2ccc3c(c2)OCO3)c2nc3ccccc3nc12	-19.8% (inactive)
COc1ccc(Cn2c(N)c(C(=O)NCc3ccco3)c3nc4ccccc4nc32)cc1	-14.9% (inactive)
Nc1c(C(=O)NCCCc2ccccc2)c2nc3ccccc3nc2n1Cc1cccs1	-10.2% (inactive)
COc1cc(Cn2c(N)c(C(=O)NCc3ccco3)c3nc4ccccc4nc32)cc(OC)c1OC	50.8% (active)
CN1CCC2(CC1)C(C#N)=C(N)NC(S)=C2C#N	38.8% (inactive)
CCC(C)NC(=O)c1c(N)n(CCCOC)c2nc3ccccc3nc12 (centres undefined)	74% (active)
COCCNC(=O)c1c(N)n(CCC(C)C)c2nc3ccccc3nc12	-54.5% (inactive)
CN1CCN(c2ccc(S(C)(=O)=O)cc2[N+](=O)[O-])CC1	-12.2% (inactive)
CC(=O)c1ccc2c(c1)C1C(Cl)C(Sc3ccccc3[N+](=O)[O-])CC1C(c1ccccc1[N+](=O)[O-])N2 (centres undefined)	38.6% (inactive)
O=C(c1cccn2c(=O)c3ccc(Cl)cc3nc12)N1CCC2(CC1)OCCO2	20.5% (inactive)
CN1CCN(c2ccc3nccnc3c2)CC1	6.7% (inactive)
COCCCn1c(N)c(C(=O)Nc2ccccc2)c2nc3ccccc3nc21	-4.1% (inactive)
COCCCn1c(N)c(C(=O)OCCOC)c2nc3ccccc3nc21	10.5% (inactive)
CCCCn1c(NS(=O)(=O)c2ccc(C)cc2)c(C(=O)OCC)c2nc3ccccc3nc21	28.2% (inactive)
Cc1[nH]n(-c2ccccc2)c(=O)c1C(c1ccc([N+](=O)[O-])cc1)c1c(C)[nH]n(-c2ccccc2)c1=O	102% (active)
CC(C)CCNC(=O)c1c(N)n(Cc2ccc3c(c2)OCO3)c2nc3ccccc3nc12	18.5% (inactive)
Cc1cc(/C=C2\C(=O)NC(=O)N(Cc3ccccc3)C2=O)c(C)n1-c1ccc(Cl)c(C(=O)O)c1	102% (active)
